From PubChem BioAssay (NCI)
This is part of a sample that, as a whole, favours compounds with a hit. Of some 83,000 tested, about 20% had one in any assay.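 A percent growth of 40 corresponds to 60% growth inhibition; 0 means no net growth; -100 means all cells died. Active threshold: below 10.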 Unmarked numbers belong to inactive results. Calls of active or inactive are those of the source.

What was measured:
Test in all cases: NCI-60 one-dose screen, 48 h (100 = growth as untreated, 0 = no growth, -100 = all killed)
Conditions in all cases: 10 µM unless noted
[1] = tested on: SR leukemia
[2] = tested on: RPMI-8226 leukemia
[3] = tested on: OVCAR-8 ovarian
[4] = tested on: OVCAR-5 ovarian
[5] = tested on: OVCAR-4 ovarian
[6] = tested on: SK-OV-3 ovarian
[7] = tested on: IGROV1 ovarian
[8] = tested on: OVCAR-3 ovarian
[9] = tested on: HS 578T breast
[10] = tested on: NCI/ADR-RES ovarian
[11] = tested on: T-47D breast
[12] = tested on: BT-549 breast
[13] = tested on: MDA-MB-435 melanoma
[14] = tested on: SW-620 colon
[15] = tested on: MCF7 breast
[16] = tested on: HCT-116 colon
[17] = tested on: HCC-2998 colon
[18] = tested on: KM12 colon

Row | SMILES | growth [1] | growth [2] | growth [3] | growth [4] | growth [5] | growth [6] | growth [7] | growth [8] | growth [9] | growth [10] | growth [11] | growth [12] | growth [13] | growth [14] | growth [15] | growth [16] | growth [17] | growth [18]
1 | S=C(Cc1ccccc1)N1CCN(c2ccccc2Cl)CC1 | 70.3% | 95.1% | 99.1% | 97.6% | 105% | 101% | 110% | 106% | 97.3% | 96.7% | 94.4% | 96.6% | 104% | 103% | 110% | 88.2% | 101% | 94.5%
2 | COc1ccc(/C(C)=N/NC(=O)c2ccc(S(C)(=O)=O)cc2)cc1OC | 97.6% | 130% | 110% | 106% | 97.7% | 88.4% | 109% | 113% | 100% | 113% | 82.6% | 96% | 112% | 103% | 92.9% | 84.7% | 104% | 103%
3 | CC(C)(C)c1nn(-c2ccccc2)c2c1C(=O)CSC(c1ccc3c(c1)OCO3)N2 (configuration not stated) | 78.8% | 102% | 109% | 95.7% | 103% | 95.4% | 88.5% | 93.2% | 101% | 88.2% | 84.4% | 112% | 99.6% | 108% | 90.3% | 85.6% | 105% | 101%
4 | CNC(=O)OC1C(O[C@H]2C[C@H]3[C@@H]4CC=C5C[C@@H](O)CC[C@]5(C)[C@H]4CC[C@]3(C)[C@H]2[C@H](C)C(=O)CCC(C)C)OCC(O)C1OC1OCC(O)C(O)C1OC(=O)c1ccc(OC)cc1 (some centres not stated) | 1.47% (active) | -25.5% (active) | 35.5% | 38.8% | 55.8% | -20.6% (active) | 28.3% | 62.7% | -5.93% (active) | 82.8% | – | 18.3% | -25.7% (active) | -37.2% (active) | 3.66% (active) | 8.61% (active) | 67.3% | 36.5%
5 | COc1cnc2c(c1)C(=O)c1c-2n(CCCN2CCCC2)c(=O)c2cc(Cl)ccc12 | -42.9% (active) | 20.3% | 26.1% | 64.8% | 45.4% | 19.6% | 39.4% | 55% | 49.1% | 35.1% | – | 44.5% | 61.1% | -89.4% (active) | -46.1% (active) | -92.8% (active) | 62.1% | 42.4%
6 | Cc1ccccc1Nc1n[nH]c(Cc2ccccc2)n1 | 99.7% | 93.8% | 98.1% | 111% | 112% | 105% | 107% | 106% | 98.9% | 106% | – | 105% | 107% | 102% | 99.1% | 99.9% | 100% | 101%
7 | CCN(CC)CCCC(C)Nc1ccnc2ccc(Oc3ccccc3)cc12 (configuration not stated) | 14.6% | 76.7% | 76.7% | 88.6% | 66.6% | 114% | 77% | 76.8% | 82% | 92.8% | – | 67.3% | 25.8% | 81.3% | 69% | 48.7% | 84% | 86.3%
8 | OCCN(CCO)c1ccc2ccccc2c1 | 104% | 110% | 104% | 98.8% | 104% | 98.3% | 93.7% | 103% | 105% | 98.7% | – | 101% | 104% | 105% | 93.3% | 89.3% | 108% | 99.9%
9 | COc1ccc(C2c3cccn3-c3ccccc3N2C(C)=O)cc1 (configuration not stated) | 74% | 85.5% | 125% | 99.3% | 126% | 101% | 74.3% | 95.3% | – | 91.2% | 103% | 95.4% | 57% | 85.5% | 116% | 97.8% | 90.4% | 80.2%
10 | S=C(Nc1ccc(Cl)cc1)Nc1ccc(Cl)cc1 (tested in a mixture with another compound) | 5.29% (active) | 9.87% (active) | 1.13% (active) | 12.5% | 10.5% | -0.571% (active) | 16.2% | 5.45% (active) | 17.4% | – | 11.6% | 12.8% | 3.6% (active) | 11.8% | 7.15% (active) | 0.154% (active) | 17.8% | 3.43% (active)
11 | COc1cccc(-c2cc(-c3cccs3)c(C#N)c(=O)[nH]2)c1 | 105% | 98.3% | 100% | 113% | 104% | 113% | 108% | 109% | 96.4% | 116% | – | 113% | 103% | 105% | 94.2% | 101% | 125% | 101%
12 | CC(C)CCSc1nc(-c2ccc(F)cc2)c(C#N)c(N2CCN(C)CC2)n1 | 67.5% | 80% | 83.2% | 91.3% | 96.7% | 87% | 95.2% | 93.9% | 79.1% | 87.2% | – | 89% | 93.6% | 90.2% | 83.9% | 79% | – | 91.7%
13 | CCOCCNc1ccc(S(=O)(=O)c2ccc(N)cc2)cc1N | 115% | 92.9% | 98.7% | 103% | 100% | 105% | 114% | 100% | 99% | 100% | – | 107% | 105% | 102% | 113% | 102% | 101% | 99.3%
14 | Oc1ccc(-c2nnc3c4[nH]ccc4ncn23)cc1 | 82.4% | 97.7% | 99.6% | 113% | 102% | 99.7% | 84% | 107% | 95% | – | 93.4% | 89.2% | 97.5% | 108% | 92.1% | 88.8% | 105% | 104%
15 | CCCCCCCCN=C(NCCCCCCCC)SCc1cccc2ccccc12 | -34.6% (active) | -42.1% (active) | -92.5% (active) | -84.2% (active) | -91.7% (active) | -96.3% (active) | -55.5% (active) | -97.9% (active) | -55.3% (active) | – | -97.5% (active) | -74.8% (active) | -95.6% (active) | -91.6% (active) | -88.9% (active) | -83.3% (active) | -96.4% (active) | -94.1% (active)
16 | CCN1C(=O)/C(=C/N2N=C(c3ccc(Cl)cc3)CC2c2ccc(OC)cc2)SC1=S (configuration not stated) | 84.2% | 101% | 93.1% | 101% | 84.4% | 87.4% | 84.3% | 104% | 95.2% | 96.8% | – | 85.1% | 97.1% | 97.6% | 82.4% | 85.8% | 97.7% | 97.6%
17 | CC(=O)c1ccc(Br)c([N+](=O)[O-])c1 | 94.5% | 96.6% | 107% | 119% | 114% | 109% | 109% | 124% | 90.7% | – | 104% | 99.7% | 101% | 120% | 94.1% | 96.9% | 109% | 107%
18 | CC(C)(c1ccccc1)c1cc(O)c(C(C)(C)c2ccccc2)cc1O | 18.5% | 9.65% (active) | 45.6% | 78.8% | 30.8% | 43.1% | 42.4% | 38.9% | 47.4% | 43.7% | – | 20.6% | 35.1% | 31.3% | 12.3% | – | 61% | 19.4%
